VHR inh color: blocks the human dual specificity phosphatase VHR1; P51452; recombinant VHR phosphatase, colorimetric substrate read-out; inhibition, % at 20 µM; 0.7% of 50,000 active; AID 1992; in the data active = inhibition above about 60%
Target sequence (P51452 whole entry, looked up): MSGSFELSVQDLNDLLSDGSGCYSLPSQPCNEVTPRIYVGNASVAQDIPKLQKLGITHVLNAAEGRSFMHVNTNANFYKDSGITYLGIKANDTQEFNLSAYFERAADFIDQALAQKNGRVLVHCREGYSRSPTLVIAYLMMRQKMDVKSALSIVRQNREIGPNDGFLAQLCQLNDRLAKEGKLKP
Active calls of the source: *. The sample as a whole holds a higher share of hits than the screen did.

SMILES	VHR inh color
COc1ccc(-c2c3c(c(-c4ccccc4)n2-c2ccc(S(N)(=O)=O)cc2)C(=O)c2ccccc2C3=O)cc1	-37.7
Cc1ccc([N+](=O)[O-])cc1-c1ccc(/C=C2\C(=O)NC(=O)N(c3ccc(Cl)cc3)C2=O)o1	-30.1
Cc1ccc(N2NC(=O)/C(=C/c3ccc(-c4ccc5c(c4)COC5=O)o3)C2=O)cc1C	84.9*
O=C(/C=C/c1cccc([N+](=O)[O-])c1)Nc1cc(Cl)ccc1Cl	-23.5
Cc1ccc(-n2c(C)cc(C=C3C(=O)NC(=S)NC3=O)c2C)cc1C	15.5
O=C(CN(c1ccccc1)S(=O)(=O)c1ccccc1[N+](=O)[O-])Nc1ccccc1Cl	-38.3
COCCOC(=O)c1ccc(NC(=O)c2ccc(C)c([N+](=O)[O-])c2)cc1	5.1
CC(C)c1ccc(N2C(=O)NC(=O)/C(=C/c3ccc([N+](=O)[O-])o3)C2=O)cc1	85.0*
COc1ccc(N2C(=O)NC(=O)/C(=C/c3cn(CCOc4ccccc4OC)c4ccccc34)C2=O)cc1	-14.8
Cc1ccc(C)n1-c1cccc2cccnc12	22.2
O=C(NCC1CC2CC1C1CC21)C1C2C3C4CC5C3C5C4C12 (stereo not given)	1.1
O=C(CSc1ncc(-c2ccccc2)[nH]1)NCCOc1ccccc1	29.1
CCOc1ccccc1NC(=O)C(=O)NCCc1ccc(OC)c(OC)c1	-15.8
Cc1ccc(C)c(NC(=O)C2C3C4CCC(C4)C23)c1 (stereo not given)	1.1
Cc1ccc(N(CC(=O)Nc2ccc(Oc3ccccc3)cc2)S(C)(=O)=O)cc1	6.2
O=c1c(Oc2ccccc2Br)c(C(F)(F)F)oc2c(CN3CCOCC3)c(O)ccc12	-0.9
O=C1NC(=O)N(c2ccc(Cl)cc2)C(=O)/C1=C\c1ccc(-c2ccc([N+](=O)[O-])cc2)o1	-16.4
O=C(COc1ccc2ccccc2c1)Nc1ccc(Cl)c(Cl)c1	20.1
Cc1ccc(N2NC(=O)/C(=C/c3ccc4c(c3)OCO4)C2=O)cc1C	-6.4
Cc1ccc(N2NC(=O)/C(=C/c3cc([N+](=O)[O-])ccc3Cl)C2=O)cc1C	64.5*
Cc1cccc(/N=C/c2ccccc2O)n1	-6.0
CC(Nc1n[nH]c(=O)[nH]c1=O)C(=O)N/N=C/c1ccccc1Br (stereo not given)	57.7
Cc1ccc([N+](=O)[O-])cc1-c1ccc(/C=C2/C(=O)NN(c3ccc(Cl)cc3)C2=O)o1	74.4*
O=C1NC(=S)N(c2ccc(Br)cc2)C(=O)/C1=C/c1ccc(-c2ccccc2C(=O)O)o1	18.2
CN(C)c1ccc(NC(=O)COc2ccc(Cl)cc2Br)cc1	-2.9
SMILES	VHR inh color
C=CCN1C(=O)/C(=C\c2ccc(Br)cc2)C(=O)NC1=S	29.3
C#CCn1cc(/C=C2\C(=O)NC(=O)N(c3ccc(Cl)cc3)C2=O)c2ccccc21	81.6*
COc1ccc(C2Nc3ccc(C(=O)c4ccccc4)cc3NC3=C2C(=O)CCC3)c(OC)c1 (stereo not given)	68.0*
Cc1ccc(C)c(-c2csc(N)c2C(=O)OC(C)C)c1	8.3
Cc1cccc(OCC(=O)Nc2ccc(I)cc2)c1C	-6.8
O=C1NC(=S)N(c2cccc(Br)c2)C(=O)/C1=C/c1ccc(-c2ccccc2C(=O)O)o1	79.5*
COc1ccccc1C1Nc2ccc(C(=O)c3ccccc3)cc2NC2=C1C(=O)CCC2 (stereo not given)	-5.6
CSc1ccc(S(=O)(=O)N(CC(=O)Nc2cc(C)ccc2C)c2ccc(C)cc2)cc1	-18.6
COc1cc(OC)cc(C(=O)Nc2sc3c(c2C(N)=O)CCC(C)C3)c1 (stereo not given)	25.0
CCOc1cc(/C=C2/SC(=O)NC2=O)ccc1OCc1ccc(Cl)cc1	-6.5
O=C1NC(=S)N(c2ccccc2F)C(=O)C1=Cc1ccco1	87.0*
CCOc1cc(C=C2C(=O)NC(=O)NC2=O)ccc1OCc1ccc(Cl)cc1	2.4
O=C1C(=O)N(c2cccc(C(F)(F)F)c2)C(c2ccc([N+](=O)[O-])cc2)/C1=C(/O)c1ccccc1 (stereo not given)	-4.0
CCOC(=O)c1ccc(N2NC(=O)/C(=C/C=C/c3cccc([N+](=O)[O-])c3)C2=O)cc1	-18.1
Cc1cccc(-c2noc(-c3ccc(Cl)cc3Cl)n2)c1	9.3
CCCOc1ccc(CN(C)C)cc1CN(C)C	-17.1
O=C(O)c1ccc2c(c1)C(=O)N(Nc1c(Cl)cc(Cl)cc1Cl)C2=O	-26.1
C=CCc1cccc(/C=N/NC(=O)c2cc(C3CC3)[nH]n2)c1O	22.6
CC(=O)Nc1nonc1-c1nc2ccccc2n1Cc1ccccc1	-1.7
COCCNC(=O)COc1ccc2ccccc2c1	-5.9
COC(=O)C1C2C(=O)N(c3ccccc3)C(=O)C12c1ccc(Cl)cc1 (stereo not given)	-1.5
Cc1ccc(OCC(=O)Nc2ccccc2Cl)cc1C	-4.6
CCOC(=O)C1=C(O)/C(=C/c2ccc(Br)cc2)SC1=Nc1cccc(Cl)c1	-8.2
COc1ccc(-c2ccc(/C=C3/C(=O)NC(=O)N(c4ccc(C)cc4)C3=O)o2)c([N+](=O)[O-])c1	10.7
COC(=O)C1=C(C)NC(=O)NC1c1ccc(SC)cc1 (stereo not given)	1.6
SMILES	VHR inh color
O=C(Cn1cc(/C=C2\SC(=O)NC2=O)c2ccccc21)Nc1ccccc1	4.1
O=C1NC(=S)N(c2ccccc2)C(=O)/C1=C/c1ccc(Cl)cc1Cl	89.3
COc1ccc(/C=C2\SC(=O)N(CCC(=O)Nc3ccccc3C)C2=O)cc1OC	17.2
CC1CCc2c(sc(NC(=O)c3cccc(C(=O)O)c3)c2C(N)=O)C1 (stereo not given)	78.1*
O=C(Nc1ccccc1C(F)(F)F)c1ccc(Cl)cc1Cl	-20.2
C=CCN1C(=O)/C(=C\c2ccc(-c3cc([N+](=O)[O-])ccc3C)o2)C(=O)NC1=S	74.3*
O=C(Nc1ccc(NS(=O)(=O)c2ccccc2)cc1)c1ccco1	-10.1
COc1cccc(/C=C2/C(=O)NC(=O)N(c3ccc(Br)cc3)C2=O)c1O	-16.5
O=C1CC(c2ccc(F)c(F)c2)c2cc(Br)c3ccccc3c2N1 (stereo not given)	6.5
CCOC(=O)c1[nH]nc2c1C(=O)N(c1ccc(Br)cc1)C2=O	98.1*
CCOc1ccccc1-c1nc(SCC(N)=O)n[nH]1	0.3
Cc1cccc(N2C(=O)NC(=O)/C(=C/c3ccc(Br)o3)C2=O)c1	29.6
BrC(/C=N\N1CCN(c2ccccc2)CC1)=C\c1ccccc1	8.6
COC(=O)C1=C(C)N=c2s/c(=C\c3ccc(O)cc3)c(=O)n2C1c1ccccc1 (stereo not given)	-9.5
Cc1cc(I)ccc1NC(=O)CCCOc1ccc(Cl)cc1Cl	-23.1
Cc1cc(/C=C2/NC(=S)NC2=O)c(C)n1-c1ccc(Br)cc1	-23.5
Cc1ccc(OCc2nnc(NC(=O)c3ccccc3C)s2)c(C)c1	-7.9
Cn1c(=N)n(CC(=O)c2cc(C(C)(C)C)c(O)c(C(C)(C)C)c2)c2ccccc21	3.0
Cc1cccc(NC(=O)C2C(c3ccccc3)C=CC(c3ccccc3)C2C(=O)O)c1C (stereo not given)	97.9*
Cc1cc(/C=N\Nc2ccc([N+](=O)[O-])cn2)c(C)n1-c1ccc(C(=O)O)cc1	22.5
O=C(N=Nc1c(O)n(CN2CCCC2)c2ccc(Br)cc12)c1ccncc1	51.1
Cc1ccc(-c2csc(N)c2C(=O)OC(C)C)cc1	51.9
Cc1cc(OCC(=O)NC(C)c2ccccc2)cc(C)c1Cl (stereo not given)	-2.5
Cc1ccc(-c2csc(N)c2C(=O)OC(C)C)cc1C	83.9*
COc1ccccc1C1/C(=C(\O)c2ccc(C)cc2)C(=O)C(=O)N1CCCC(=O)O (stereo not given)	-9.9

Source: PubChem BioAssay
